# Measured values: PubChem BioAssay (Tox21)
# Inconclusive results are not listed. Activity calls are given as the source filed them. Calls come from the whole dose curve; as a rule, active = well fitted activation curve with a large enough effect in the signal ratio in the repeat runs, with a control signal flat (not every such curve was filed as active); inconclusive = weak or mixed curves; inactive = flat fitted curve, though single readings scatter; the % refers to the signal ratio.
# Test: qHTS assay for small molecule activators of the heat shock response signaling pathway (AID 743210)
# Conditions: HeLa HSE-bla reporter, beta-lactamase ratio, 5 h; series mostly up to 62.6 µM
# Text: U.S. Tox21 Program National Center for Advancing Translational Sciences [NCATS] NIH Chemical Genomics Center [NCGC] U.S. Environmental Protection Agency [EPA] National Institutes of Environmental Health Sciences [NIEHS] National Toxicology Program [NTP] U.S. Food and Drug Administration [FDA] Tox21 Assay Overview: Various chemicals, environmental and physiological stress conditions may lead to the activation of heat shock response/ unfolded protein response (HSR/UPR). There are three heat shock transcription factors (HSFs) (HSF-1, -2, and -4) mediating transcriptional regulation of the human HSR. To identify the compounds that activate HSR signaling, HSE-bla HeLa cell line (Invitrogen, Carlsbad, CA, USA) containing a beta-lactamase reporter gene under the control of the heat shock response elements was used to screen the Tox21 10K compound library.
# Tox21 Assay Protocol Summary: The CellSensor HSE-bla HeLa cells (Invitrogen, Carlsbad, CA, USA) were dispensed at 1500 cells/6uL/well into 1536-well black wall/clear bottom plates using a Multidrop combi (Thermo Fisher Scientific, Waltham, MA) dispenser. After the assay plates were incubated at 37 C and 5% CO2 overnight, 23 nL of compounds dissolved in DMSO, positive controls or DMSO only was transferred to the assay plate by a Pintool station (Kalypsys, San Diego, CA). The plates were incubated at 37 C for 5 h. After 1 uL of LiveBLAzerTM B/G FRET substrate was added using a Flying Reagent Dispenser (Beckman Coulter, Indianapolis, IN, USA), the plates were incubated at room temperature for 2.5 h, and fluorescence intensity was measured by an Envision plate reader (PerkinElmer, Shelton, CT).
row,Compound,outcome
1,C=CC(=O)OCCCC,inactive
2,C=C[C@@]1(C)CC(=O)[C@]2(O)[C@@]3(C)[C@@H](O)CCC(C)(C)[C@@H]3[C@H](O)[C@H](OC(C)=O)[C@@]2(C)O1,inactive
3,COCCOCCOCCO,inactive
4,CC(C)(Oc1ccc(Cl)cc1)C(=O)O,inactive
5,NC[C@H](O)c1ccc(O)c(O)c1,inactive
6,CC1=CC(C)(C)Nc2ccccc21,inactive
7,Brc1nc2ccccc2s1,inactive
8,O=C(O)CCCCCCCCCCCC(=O)O,inactive
9,OC[C@H]1O[C@@H]2O[C@H]3[C@H](O)[C@@H](O)[C@@H](O[C@H]4[C@H](O)[C@@H](O)[C@@H](O[C@H]5[C@H](O)[C@@H](O)[C@@H](O[C@H]6[C@H](O)[C@@H](O)[C@@H](O[C@H]7[C@H](O)[C@@H](O)[C@@H](O[C@H]1[C@H](O)[C@H]2O)O[C@@H]7CO)O[C@@H]6CO)O[C@@H]5CO)O[C@@H]4CO)O[C@@H]3CO,inactive
10,CC(C)[C@@H]1CC[C@@H](C)CC1=O,inactive
11,C[C@]12CC[C@@H]3c4ccc(O)cc4CC[C@H]3[C@@H]1CC[C@H]2O,inactive
12,O=C(O)c1ccc(O)cc1,inactive
13,CCCOCCO,inactive
14,C=C1C[C@H]2[C@@H]3C=C(C)C4=CC(=O)CC[C@]4(C)[C@H]3CC[C@]2(C)[C@@]1(OC(C)=O)C(C)=O,inactive
15,CCC(Cc1c(I)cc(I)c(N)c1I)C(=O)O (stereo not given),inactive
16,CN(C)C,inactive
17,NCCN,inactive
18,c1ccc2c(c1)ccc1ncccc12,inactive
19,Cc1ccc(S(=O)(=O)O)cc1C,inactive
20,CC(C)(C)c1cccc(C(C)(C)C)c1O,inactive

row,Compound,outcome
1,O=C(O)CCCC(=O)O,inactive
2,CC1(C)OC(=O)NC1=O,inactive
3,Cc1ccc(C)c(O)c1,inactive
4,c1ccc2ncccc2c1,inactive
5,CC/C=C\C/C=C\C/C=C\CCCCCCCC(=O)O,inactive
6,CC(=O)Oc1c(C)c(C)c2c(c1C)CC[C@@](C)(CCC[C@H](C)CCC[C@H](C)CCCC(C)C)O2,inactive
7,CC[C@]12CCCN3CCc4c(n(c5ccccc45)[C@@](O)(C(=O)OC)C1)[C@@H]32,inactive
8,CCCCCCCCCCCCCO,inactive
9,C[C@]12C=CC(=O)C=C1CC[C@H]1[C@@H]3C[C@@H](O)[C@](O)(C(=O)CO)[C@@]3(C)C[C@H](O)[C@@]12F,inactive
10,c1ccc2c(c1)[nH]c1ccccc12,inactive
11,CCC(=O)O[C@H]1[C@H](O[C@@H]2[C@@H](C)[C@H](O[C@H]3C[C@@](C)(OC)[C@@H](O)[C@H](C)O3)[C@@H](C)C(=O)O[C@H](CC)[C@@](C)(O)[C@H](O)[C@@H](C)C(=O)[C@H](C)C[C@@]2(C)O)O[C@H](C)C[C@@H]1N(C)C,inactive
12,CC(=O)Nc1ccc2c(c1)Cc1cc(NC(C)=O)ccc1-2,inactive
13,[Na+],inactive
14,COc1ccc(-c2coc3cc(O)cc(O)c3c2=O)cc1,inactive
15,Oc1ccc(C(c2ccc(O)cc2)C(Cl)(Cl)Cl)cc1,inactive
16,Nc1cc(Cl)c(N)c(Cl)c1,inactive
17,COc1cc([C@H]2Oc3cc([C@H]4Oc5cc(O)cc(O)c5C(=O)[C@@H]4O)ccc3O[C@@H]2CO)ccc1O,inactive
18,CN(C)/N=N/c1nc[nH]c1C(N)=O,inactive
19,COC(=O)c1ccc(C)cc1,inactive
20,CC(=O)OC(C)C,inactive
